Assay outcomes (PubChem)
Rows were chosen to be rich in hits. Some 2.3% of all compounds tested hit in one or more screens of this group.
FUS yeast rescue = rescues growth of FUS-expressing yeast | Potency, µM (titrated, usually from 76.6 µM), hits mostly activators | S. cerevisiae FUS-expressing, growth rescue, OD600, 24 h | 0.24% of 390,000 active | AID 1347120;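 also: plate controls were DMSO vehicle for no effect and reference control for full effect; nearly all actives have a fitted effect of over 55% in size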
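Cultures pregrown in 2.5% raffinose medium are shifted to minimal medium containing 2% galactose to express toxic FUS. Compounds are tested at several concentrations. After 24hr at 30C, growth is quantified at 600 nm absorbance.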
aSyn rescue = alpha-synuclein toxicity inhibition in yeast; Yeast expressing alpha-synuclein, growth rescue, BacTiter-Glo, 24 h; Potency, µM (titrated, usually from 46.1 µM), for the others: at the top dose growth rescue (activation), usual class: activators; 0.14% of 370,000 active; AID 652106; also: % of control where 0% means no effect; nearly all actives have a fitted effect of over 65% in size
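Rescue of yeast growth: cells expressing toxic alpha-synuclein, induced in galactose at OD600 0.02, incubated with compound 24 h at 30 C. ATP luminescence quantified growth; inhibitors of toxicity appear as activators.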
uPA surface inh = cell surface uPA generation inhibition; Potency, µM (series often up to 38.3 µM), for inactives: at the highest dose activity change, negative = inhibition, most hits filed as inhibitors; cell surface uPA generation assay, qHTS; AID 540303; 0.31% of 330,000 active; active = well fitted inhibition curve with a large enough effect; inconclusive = small, poorly fitted or top-dose-only effect; inactive = no such curve, though single readings can be large or run the other way; tested in mouse RAW 264.7 cells; also: % is scaled to controls: 0 for no effect and ±100 for the full control effect; nearly all actives have a fitted effect of over 55% in size
TDP43 rescue = TDP-43 toxicity inhibition in yeast; TDP-43 expressing yeast growth rescue, BacTiter-Glo, 24 h; Potency, µM (series often up to 46.1 µM), without a hit: at the highest dose growth rescue (activation), most hits filed as activators; 1.8% of 410,000 active; also: % of control where 0% means no effect; nearly all actives have a fitted effect of over 50% in size
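Yeast expressing TDP-43 (pregrown in raffinose, seeded at OD600=0.02 in galactose medium) exposed to compounds 24 hr at 30 deg C. Growth read by BacTiter-Glo luminescence; rescue of toxicity appears as increased signal.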
BCR signal inh = blocks chronic active B-cell receptor signaling; Potency, µM (titrated, usually from 46.1 µM), without a hit: at the top dose activity change, negative = inhibition, most hits filed as inhibitors; ABC-DLBCL IkBa-CBG/CBR reporter, luminescence ratio, 4 h; 0.05% of 340,000 active; active = well fitted inhibition curve with a large enough effect in the signal ratio, with a control signal flat, not every such curve was filed as active; inconclusive = small, poorly fitted or top-dose-only effect, or effect the other way, or a change in a side signal; the % refers to the signal ratio;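 also: plate controls were basal doxycycline-induced cells for no effect and cells given 10 µM MG132 for full effect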
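Compounds up to 46 uM were incubated four hours with TMD8 cells whose green CBG68 luciferase is fused to IkappaBalpha; red CBR luminescence normalised the signal, and concentration-effect curves were fitted to fusion, red and ratio data.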
Abeta rescue = restores growth of yeast expressing A-beta42 peptide; AID 1347071; 0.063% of 410,000 active; Potency, µM (top dose mostly 46.1 µM), usual class: activators; yeast expressing A-beta42, growth rescue, OD600, 48 h; response scale: 0% DMSO, 100% iron-clioquinol control; also: nearly all actives have a fitted effect of over 55% in size
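Yeast growth medium received pinned compounds, then yeast cells expressing toxic A-beta were added; plates incubated at 30 C for 48 hr. Growth read as absorbance at 600 nm, normalized to DMSO and equimolar FeCl3 plus clioquinol controls.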
Numbers without * were called inactive; [ ] = dose if it differs, or a comment. Unless noted, calls follow the shape of the dose curve; as a rule, active = well fitted curve in the direction sought with a large enough effect; inconclusive = small, poorly fitted or top-dose-only effect, or another doubt; inactive = no such curve, though single readings can be large; an effect the other way counts as inactive or inconclusive. Potency is read from the fitted curve at half-maximal effect.

For CN(C)CCCN1C(=O)c2cccc3c(Br)ccc(c23)C1=O the results were FUS yeast rescue inactive, aSyn rescue 20%, uPA surface inh 7.9µM*, TDP43 rescue 19%, BCR signal inh inconclusive and Abeta rescue inactive.
Screening Cc1ccccc1CSc1nnc(-c2ccncc2)o1 returned FUS yeast rescue inactive, aSyn rescue 7%, uPA surface inh 18%, TDP43 rescue 14µM*, BCR signal inh -5% and Abeta rescue inactive.
For Cc1ccc(NC(=O)CSc2sc3c(O)cc(=O)[nH]c3c2C#N)c(F)c1 the results were FUS yeast rescue inconclusive, aSyn rescue -2%, uPA surface inh -5%, TDP43 rescue -10%, BCR signal inh 2% and Abeta rescue inactive.
Screening CCOC(=O)/C=C/C(=O)OCC(=O)Nc1ccc([N+](=O)[O-])cc1 returned FUS yeast rescue inactive, aSyn rescue -21%, uPA surface inh -3%, TDP43 rescue 14µM* and BCR signal inh inconclusive.
Screening O=C(COC(=O)c1ccc([N+](=O)[O-])o1)Nc1ccc(F)cc1 returned FUS yeast rescue inactive, aSyn rescue -7%, uPA surface inh -6%, TDP43 rescue 16µM*, BCR signal inh -3% and Abeta rescue inactive.
For CNC(=O)COc1ccc(C=O)cc1OC the results were FUS yeast rescue inactive, aSyn rescue 0%, uPA surface inh 3%, TDP43 rescue -11%, BCR signal inh -1% and Abeta rescue inactive.
CCC(CC)C(=O)Nc1cc([N+](=O)[O-])ccc1Cl was read as aSyn rescue 3%, uPA surface inh -5%, TDP43 rescue inconclusive, BCR signal inh inconclusive and Abeta rescue inactive.
`OC[C@@H]1[C@@H](c2ccccc2)C(c2ccccc2)=NN1c1ccccc1` gave FUS yeast rescue inactive, aSyn rescue inconclusive, uPA surface inh 11%, TDP43 rescue 13µM*, BCR signal inh -1% and Abeta rescue inconclusive.
For Cc1cccc(C)c1-n1nnnc1C1c2ccccc2C(=O)N1CCC(C)C (stereo unspecified) the results were FUS yeast rescue inactive, aSyn rescue 5%, TDP43 rescue 0% and Abeta rescue inactive.
`O=C(N/N=C/c1cc(Cl)cc(Cl)c1O)c1ccncc1` gave FUS yeast rescue inactive, aSyn rescue 13%, uPA surface inh 3.2µM*, TDP43 rescue inconclusive, BCR signal inh 13% and Abeta rescue inactive.
Screening Cc1ccc2nc(-c3ccc(NC(=O)CSc4nnc(-c5cc(C)[nH]n5)n4N)cc3)sc2c1 returned FUS yeast rescue inactive.
`CCCC(=O)N1CCC1(C)C(=O)Nc1ccc(C)c(C)c1` (stereo unspecified) gave FUS yeast rescue inactive, aSyn rescue 13%, TDP43 rescue 5% and Abeta rescue inactive.
For CC(=O)NCC1CCCN(Cc2cn(-c3ccccc3)nc2-c2ccc3c(c2)OCO3)C1 (stereo unspecified) the results were FUS yeast rescue inactive, aSyn rescue 5%, uPA surface inh 2%, TDP43 rescue -12%, BCR signal inh -4% and Abeta rescue inactive.
N#Cc1cc(-c2ccccc2)[nH]c1-c1nccc2ccccc12 was read as FUS yeast rescue inactive, aSyn rescue 6%, uPA surface inh 2%, TDP43 rescue 11µM*, BCR signal inh inconclusive and Abeta rescue inactive.
For O=C(Nc1nc2c(Cl)cccc2s1)C1CC1 the results were FUS yeast rescue inactive, aSyn rescue -1%, uPA surface inh -13%, TDP43 rescue 19%, BCR signal inh inconclusive and Abeta rescue inactive.
CC(C(=O)OCc1nnc(-c2ccccc2)o1)N1C(=O)c2ccccc2C1=O (stereo unspecified) was read as FUS yeast rescue inactive, aSyn rescue -1%, uPA surface inh -2%, TDP43 rescue 19%, BCR signal inh 1% and Abeta rescue inactive.
`CCCCn1c(SCC(=O)NCc2ccco2)nc2c(sc3ccccc32)c1=O` gave FUS yeast rescue 10µM*, aSyn rescue -9%, TDP43 rescue 0%, BCR signal inh 7% and Abeta rescue inactive.
CCCCCOc1c(Cl)cc(C(=O)N(Cc2ccc(C)o2)C2CCS(=O)(=O)C2)cc1Cl (stereo unspecified) was read as FUS yeast rescue 35µM*, TDP43 rescue 5% and Abeta rescue inactive.
`CC(=O)Nc1ccc(NC(=O)C2Cc3c(-c4cccc(C(C)=O)c4)ccnc3O2)cc1` (stereo unspecified) gave FUS yeast rescue inactive, aSyn rescue -4%, TDP43 rescue 21% and Abeta rescue inactive.
Cc1cc2c(NC3CCCCC3)ncnc2s1 was read as FUS yeast rescue inactive, aSyn rescue -11%, uPA surface inh -4%, TDP43 rescue 11µM*, BCR signal inh -22% and Abeta rescue inactive.
Cc1[nH]c2ccccc2c1C1C(c2ccccc2)=NN=C(C(C)C)N1O (stereo unspecified) was read as FUS yeast rescue inactive, aSyn rescue 3%, uPA surface inh 4%, TDP43 rescue -3%, BCR signal inh -7% and Abeta rescue inconclusive.
For N#Cc1ccccc1OCC(=O)N1CCN(c2ccccc2F)CC1 the results were FUS yeast rescue inactive, TDP43 rescue 22µM* and Abeta rescue inactive.
`O=c1c(Sc2ccccc2)c(C(F)(F)F)[nH]n1-c1ccccc1` gave FUS yeast rescue inactive, uPA surface inh 0%, TDP43 rescue 14µM*, BCR signal inh inconclusive and Abeta rescue inactive.
Screening Oc1ccc(/C=N/N=C(c2ccccc2)c2ccccc2)c(O)c1O returned aSyn rescue 24%, uPA surface inh -9%, TDP43 rescue 0%, BCR signal inh 8% and Abeta rescue inactive.
For C=CCN(CC=C)C(=S)NC(=O)c1ccc(-c2ccccc2)cc1 the results were aSyn rescue inconclusive, uPA surface inh -2%, TDP43 rescue 13µM*, BCR signal inh inconclusive and Abeta rescue inactive.
Screening COc1ccc(N2CCN(c3ncnc4onc(-c5ccc(F)cc5)c34)CC2)cc1 returned FUS yeast rescue inactive, TDP43 rescue 5%[9.22 µM] and Abeta rescue inactive.
Screening Cc1ccc(O)c(C(=O)CC(=O)c2ccccc2Cl)c1 returned FUS yeast rescue inactive, aSyn rescue inconclusive, uPA surface inh -13%, TDP43 rescue -37%, BCR signal inh 1% and Abeta rescue inactive.
